Lassa entry: blocks Lassa virus binding or cell entry. Lassa virus pseudotyped entry inhibition, cell-based qHTS. Potency, µM (doses to about 49.2 µM), actives largely listed as inhibitors. 4.1% of 18,000 active
Marburg entry: Marburg virus entry inhibition. Potency, µM (titrated, usually from 49.2 µM), usual class: inhibitors. Marburg virus pseudotype entry/binding inhibition, cell-based. 6.5% of 18,000 active
Large screens that a line does not name were inactive; ! = a repeat was not active. Shown are actives, neighbours in structure and some others; about 7.1% of the full set was active somewhere. Calls come from the whole dose curve; tested in HEK293 cells.

NC(=NCCc1ccc(I)cc1)SCCCc1cnc[nH]1	Marburg entry 22.4µM
Cc1cccc(C(=O)N2CCC(=O)N([C@H](COCc3ccccc3)Cc3ccccc3)CC2)c1	Lassa entry inconclusive
F/C(COc1ccc2c(c1)[nH]c1ccccc12)=C1/CN2CCC1CC2	Lassa entry inconclusive, Marburg entry 13µM
CC(=O)Oc1c(-c2ccccc2)oc2c(CC=C(C)C)c3c(c(OC(C)=O)c2c1=O)C=CC(C)(C)O3	none
COc1cc(CC(C)N)c(OC)cc1Br (centres undefined)	Lassa entry inconclusive, Marburg entry 18µM
Cc1ccccc1	none
c1ccc(CCNc2nc(-c3ccccc3)cs2)cc1	Lassa entry 15.8µM, Marburg entry inconclusive
c1ccc2c(c1)[nH]c1cnccc12	none
CCCCCC(=O)N1C[C@H](n2cc(COC(=O)c3ccccc3)nn2)[C@@H](O)C[C@H]1c1ccc(OC)cc1	none
CC(=C\c1ccccc1)/C=C1/SC(=S)N(CC(=O)O)C1=O	none
CC(C)(O)C1O[C@H]2CC[C@@]3(C)[C@@](O)(CC[C@H]4Cc5c([nH]c6ccccc56)[C@@]43C)C2=CC1=O (some centres undefined)	Lassa entry 32µM!, Marburg entry inconclusive
COC(=O)c1cc2c(s1)-c1ccccc1OC2	none
Nc1c(S(=O)(=O)O)cc(Nc2cccc3ccccc23)c2c1C(=O)c1ccccc1C2=O	none
C[C@@H]1CC2=CCCC2[C@]2(O1)C(=O)N(Cc1ccc(F)cc1)c1cccc(Br)c12 (some centres undefined)	none
CC(C)(C)c1ccc([C@@H](O)CCCN2CCC(C(O)(c3ccccc3)c3ccccc3)CC2)cc1	Lassa entry 6.3µM, Marburg entry inconclusive
O[C@@H]1[C@@H]2c3cc4c(cc3CN3CCC(=C[C@@H]1O)[C@H]23)OCO4	Lassa entry inconclusive, Marburg entry 2.5µM
COC(=O)CC=C[C@@H](C)[C@@H](C=NO[C@@H](C)c1cn([C@H](CO)Cc2ccccc2)nn1)NS(=O)(=O)c1ccc(C)cc1	none (no result: Lassa entry)
CC(C)N(CCC(=O)c1ccc2ccccc2c1)Cc1ccccc1	Lassa entry 32µM, Marburg entry inconclusive
Nc1ccn(C2OC(CO)C(O)C2O)c(=O)n1 (centres undefined)	Lassa entry 1.3µM!, Marburg entry 1µM!
COC(=O)CC=C[C@@H](C)[C@@H](C=NOC[C@@H](O)[C@H]1O[C@@H]2OC(C)(C)O[C@H]2[C@@H]1O)OC	none
COc1ccc(C(=O)N(Cc2cc3cccc(C)c3nc2N(C)C)CC2CCCO2)cc1 (centres undefined)	none
C[C@H]1C[C@@H](C)O[C@@]2(C1)C(=O)Nc1ccccc12	none
CN1CCC(=C2c3ccccc3C=Cc3ccccc32)CC1	Lassa entry 28µM, Marburg entry 8.9µM
Oc1c(Cl)cc(Cl)c2cccnc12	Lassa entry inconclusive, Marburg entry 13µM
Cc1ccc(S(=O)(=O)N2CCC(=O)N([C@H](COCc3cccc(C(F)(F)F)c3)Cc3ccccc3)CC2)cc1	Lassa entry inconclusive, Marburg entry 11µM
CCOC(=O)CCN1C(=O)[C@@H]2[C@H]3[C@H](O)[C@H](O)CC(=NOCc4ccccc4)[C@@H]3CC[C@H]2C1=O	none
COc1cccc([C@@H]2Oc3ccc(OC)cc3[C@H](O)[C@@H]2O)c1	none
C[C@@H]1CC2CCC[C@@H]2[C@]2(O1)C(=O)Nc1cccc(Br)c12 (some centres undefined)	none
C[C@@H](Cc1ccccc1)Nc1ncnc2c1ncn2[C@@H]1O[C@H](CO)[C@@H](O)[C@H]1O	none
c1ccc(CN(CCN(Cc2ccccn2)Cc2ccccn2)Cc2ccccn2)nc1	Lassa entry 10µM, Marburg entry 10µM
O=c1oc2ccccc2c2c1[C@H]1O[C@](c3ccsc3)(Cc3ccccc31)O2	none
CN(C)C1CCc2[nH]c3ccc(NC(=O)c4ccc(F)cc4)cc3c2C1 (centres undefined)	Marburg entry 11µM
Cc1ccccc1OCC(O)CNCCOc1ccc(C(N)=O)cc1 (centres undefined)	none
O=C(O)Cc1ccc(O)c(O)c1	none
OCc1ccc(Cl)cc1Cl	none
Cc1c2c(c(O)c3c(O)cccc13)C(=O)O[C@H]2C1C(N(C)C)C(O)=C(C(N)=O)C(=O)[C@H]1O (some centres undefined)	Marburg entry 8.9µM
CCOC(=O)[C@@H](C)N1[C@H](C)[C@H](c2ccccc2)Oc2cc(Br)ccc2S1(=O)=O	Lassa entry 14µM, Marburg entry inconclusive
COc1cc(OC)c2ccc(=O)oc2c1C(CCN1CCOCC1)c1ccc2c(c1)OCO2 (centres undefined)	Marburg entry inconclusive
COc1ccccc1C1CN(Cc2cccc(C)n2)Cc2ccccc2O1 (centres undefined)	Lassa entry 7.1µM, Marburg entry 5.6µM
CCOC(=O)OC[C@H]1O[C@H](c2cc(C)cc(C)c2)C=C[C@H]1OC(=O)OCC	none
O=C(O)c1ccccc1O	none
O=C1NC(=O)C(c2ccc(Cl)cc2)=C1Nc1ccc(Cl)c(C(=O)O)c1	Marburg entry inconclusive
CCc1nn2ncccc2c1-c1ccnc(NC2CC2)n1	none (no result: Lassa entry)
